# Data: PubChem BioAssay (NCI)
# The panel holds about 83,000 compounds, 20% with a hit somewhere; the sample as a whole holds those more often.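 Cell lines were cultured in 96-well plates, exposed to a single compound concentration, and assessed for percent growth 48 hours later.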 Unmarked numbers belong to inactive results. Activity calls are given as the source filed them. The calls were made as follows: active = growth percent below 10; inactive = the rest.
# What was measured:
# Experiment in all cases: NCI-60 one-dose screen, 48 h (100 = growth as untreated, 0 = no growth, -100 = all killed)
# Details in all cases: 10 µM unless noted
# SK-MEL-2 melanoma = tested on: SK-MEL-2 melanoma
# EKVX NSCLC = tested on: EKVX NSCLC
# SN12C renal = tested on: SN12C renal
# UO-31 renal = tested on: UO-31 renal
# TK-10 renal = tested on: TK-10 renal
# ACHN renal = tested on: ACHN renal
# CAKI-1 renal = tested on: CAKI-1 renal
# A498 renal = tested on: A498 renal
# CCRF-CEM leukemia = tested on: CCRF-CEM leukemia
# MOLT-4 leukemia = tested on: MOLT-4 leukemia
SMILES,growth (SK-MEL-2 melanoma),growth (EKVX NSCLC),growth (SN12C renal),growth (UO-31 renal),growth (TK-10 renal),growth (ACHN renal),growth (CAKI-1 renal),growth (A498 renal),growth (CCRF-CEM leukemia),growth (MOLT-4 leukemia)
O=C1Nc2c(ccc(Cl)c2Cl)/C1=C/c1ccc(F)cc1,5.62% (active),60.2%,98.3%,71.9%,109%,85.9%,38%,92.5%,93.5%,76%
CC(C)CN(C(=O)c1ccc(Cl)cc1)c1c(N)n(CC(C)C)c(=O)[nH]c1=O,96.4%,106%,87.8%,98.2%,125%,101%,50.2%,108%,93.1%,97.2%
Nc1nc(N)nc(NCc2ccccc2)n1,112%,99.3%,98.4%,91.1%,95.8%,106%,99.7%,105%,109%,95.4%
COc1cc(Nc2cc(O)c3c(=O)cc(-c4ccccc4)oc3c2)cc(OC)c1,13.2%,38.2%,44.3%,40.3%,44%,48.3%,47.2%,-4.73% (active),10.8%,24.6%
COc1cc(/C=C/C(=O)c2ccc(Nc3ncnc4ccccc34)cc2)cc(OC)c1,112%,79.3%,71.3%,51.2%,79.1%,76.8%,69.3%,85.9%,20.6%,19.1%
CSc1nnc2c(=O)n(C)c(=O)n(C)c2n1,-28.8% (active),111%,96.1%,88.9%,99.9%,98%,110%,88.7%,88.3%,106%
O=S(=O)(c1ccccc1)N1CCCc2ccccc21,103%,101%,98.9%,80.4%,94.5%,99.4%,101%,77.1%,92.4%,94.6%
Cc1ccc2[nH]c(=S)n(-c3ccc(S(=O)(=O)Nc4ccc(Cl)nn4)cc3)c(=O)c2c1,106%,97.8%,96.9%,85.2%,100%,104%,90.6%,92.1%,100%,100%
C(=N\Nc1ncc(-c2cc3cc4c(cc3o2)OCO4)s1)/c1c[nH]c2ccccc12,51.3%,5.32% (active),-12.3% (active),-96.5% (active),22.7%,-31.4% (active),-43.3% (active),-3.19% (active),2.87% (active),-23.8% (active)
Cc1cc(C)c(C=O)c(C)c1,106%,101%,103%,86.3%,103%,108%,94.1%,102%,78.6%,85%
CCCOc1nc(SCCC)nc2c1cnn2-c1ccccc1,86.8%,97.3%,98.7%,91.9%,149%,111%,105%,134%,92.9%,141%
COc1ccc(NC(=O)c2sc3nc(C)c(C(=O)c4ccc(OC)cc4)cc3c2N)cc1,23%,68.5%,63.8%,45.5%,55%,82.8%,42.6%,-3.91% (active),36%,27.5%
C=Cc1cc[n+](CCCCCCCCCCCC)cc1,150%,105%,101%,94%,137%,108%,103%,94.9%,87.9%,94.7%
COc1cc(NCCCN(CC(C)C)CC(C)C)c2ncccc2c1,91.8%,84.5%,88.2%,81.4%,102%,80.7%,92.4%,79.2%,87.5%,103%
COc1cc(NCCCN(CC(C)C)C2CCCC2)c2ncccc2c1,100%,89.9%,61.9%,51%,93.6%,41.7%,76%,37.1%,54.1%,71%
Cc1ccc(-c2c(Br)c(OC(=O)CO[C@@H]3C[C@H](C)CC[C@H]3C(C)C)c(-c3ccc(C)cc3C)c(Br)c2OC(=O)CO[C@H]2C[C@@H](C)CC[C@@H]2C(C)C)c(C)c1,90.2%,101%,98.9%,87%,92.8%,104%,97%,96.1%,90%,97.6%
COc1cc(C2CC(c3cccc(Nc4ccncc4)c3)=NN2c2ccc(Cl)cc2)cc(OC)c1OC (stereo not given),55.8%,65.2%,54.7%,42.4%,68.4%,-62.1% (active),19.2%,64.1%,-9.68% (active),-17.3% (active)
COc1ccc(-c2nc(N/N=C/c3cccc(Br)c3)nc(N3CCOCC3)c2C#N)cc1,80.1%,90.2%,89.4%,43.5%,90.8%,54.6%,59.6%,45.1%,35.6%,46.9%
O=C(Nc1nc2ccc(C(=O)N3CCN(c4ccc(Cl)c(Cl)c4)CC3)cc2s1)c1ccc(NCCc2ccccc2)c([N+](=O)[O-])c1,104%,95.3%,93.3%,60.7%,113%,101%,87%,79.4%,93.6%,95.7%
COc1ccccc1-c1c(-c2ccc(Cl)cc2)c2cc3c(cc2[nH]c1=O)OCCO3,80.5%,53.6%,85.4%,61.9%,86%,70.5%,54.9%,86.8%,41.7%,3.15% (active)
COc1cc2nc(Cc3ccc(C)cc3)[nH]c(=O)c2cc1OC,123%,109%,99.6%,97.5%,292%,110%,129%,90.6%,1.89% (active),95%

SMILES,growth (SK-MEL-2 melanoma),growth (EKVX NSCLC),growth (SN12C renal),growth (UO-31 renal),growth (TK-10 renal),growth (ACHN renal),growth (CAKI-1 renal),growth (A498 renal),growth (CCRF-CEM leukemia),growth (MOLT-4 leukemia)
Cc1nc2sc(C(=O)Nc3cccc(Br)c3)c(N)c2cc1C(=O)c1ccc(C(F)(F)F)cc1,104%,87.7%,71%,86.3%,90.8%,49.7%,79.8%,109%,82.1%,94.7%
CCN(CC)CCOC(COc1cc(C)cc(C)c1)COc1cc(C)cc(C)c1,86.7%,53%,28.8%,31.6%,48%,46.2%,40.1%,28.4%,14.5%,13.5%
O=C(O)CCCCCCCCCCCCCCC(=O)O,103%,106%,93.8%,99.8%,90.4%,107%,103%,76.9%,96.1%,103%
COc1ccc(C(O)c2cc3c(N)c(C(=O)Nc4ccccc4)sc3nc2C)cc1 (stereo not given),9.47% (active),26%,21.5%,19.1%,44.2%,25.7%,15.1%,-20.8% (active),4.7% (active),11.4%
Cc1ccc(C2CC(c3cccc(Nc4ccncc4)c3)=NN2c2cc(Cl)cc(Cl)c2)cc1 (stereo not given),96.4%,77.3%,52.4%,51.8%,72.7%,-61.9% (active),-38.8% (active),77.6%,7.28% (active),1.74% (active)
COc1ccc(-c2nc(N/N=C/c3cccc(O)c3)nc(N3CCOCC3)c2C#N)cc1,85.6%,88.7%,78.3%,34.4%,88.4%,57.8%,77%,85.7%,26.3%,39.8%
CC(C)CCSc1nc(NNC(N)=O)c(C#N)c(-c2ccccc2)n1,107%,99.9%,95%,85.1%,105%,97%,93.7%,105%,100%,110%
S=c1[nH]cccc1-c1nnc2n1Nc1nc3ccccc3cc1CS2,104%,97.1%,98.8%,70.2%,105%,93.3%,82.8%,111%,105%,104%
CC(=O)c1c(C)[nH]c(-c2nc3ccc(N4CCN(C)CC4)cc3[nH]2)c1-c1ccccc1,48.6%,35.5%,37.7%,5.51% (active),23.9%,19.4%,7.67% (active),31.8%,49.1%,50.7%
Cc1ccc2nc3c(cc2c1)CSc1nnc(-c2ccc[nH]c2=S)n1N3,100%,102%,92.8%,64.3%,105%,97.4%,78.7%,101%,104%,91.9%
NC(=O)c1cccc(-c2ccccc2N2CCCCC2)c1,103%,97.2%,93.6%,82.4%,103%,95.3%,83%,95.3%,89.7%,91.1%
O=C1Nc2ccccc2/C1=C\c1cccc(/C=C2/C(=O)Nc3ccccc32)n1,-34% (active),-37.9% (active),8.35% (active),-82.5% (active),-59.3% (active),-100% (active),-80.7% (active),-77.7% (active),-51.9% (active),-30% (active)
Cc1[nH]n(C(=O)c2ccncc2)c(=O)c1N=Nc1ccc(F)c(Cl)c1,114%,87.8%,102%,86.7%,134%,110%,63.4%,102%,19.7%,11.6%
O=C(O)c1cn(C2CC2)c2cc(N3CCN(C(=O)C[n+]4cccc5ccccc54)CC3)c(F)cc2c1=O,72.5%,102%,33.1%,67.1%,100%,61%,81.3%,99.4%,-37.5% (active),5.51% (active)
CCC1(CC)NC(=O)c2c(c3ccc(Cl)c(Cl)c3n2C)C1C#N (stereo not given),115%,95.5%,84%,70.5%,127%,95.5%,66.6%,84.9%,,4.72% (active)
CCN1C(=O)/C(=c2\sc3n(c2=O)NC2C(N=3)N(CC)C(=O)N2CC)c2ccccc21 (stereo not given),65.8%,60.4%,43.8%,48.9%,83.3%,49.3%,42.1%,-17.8% (active),,58.9%
COc1ccc(-c2nc(SC)nc(N3CCOCC3)c2C#N)cc1,101%,97.7%,96.5%,67.4%,97.5%,94.3%,81.4%,63.1%,,87.6%
C#Cc1cccc(NC(=O)Nc2cccc(N=C=S)c2)c1,109% [8.25 µM],99.7% [8.25 µM],97.6% [8.25 µM],87.7% [8.25 µM],119% [8.25 µM],103% [8.25 µM],94.7% [8.25 µM],85% [8.25 µM],96.1% [8.25 µM],97.8% [8.25 µM]
CCCCCCCCN1C(=O)/C(=c2\sc3n(c2=O)C2C(NN=3)N(CC)C(=O)N2CC)c2ccccc21 (stereo not given),86.8%,73.9%,86.1%,66.8%,110%,73.8%,49.3%,86.9%,,101%
COc1cccc2cc(-c3cc4ccccc4[nH]3)/c(=N/C(=S)Nc3ccc(C)cc3)oc12,85%,60.9%,77.6%,85.3%,94.3%,27.9%,19.2%,63%,,101%
